Values joined by “and” are separate entries in the source; they are usually repeats but may differ in a detail not shown here. Equal values may be shown once. Results filed as inconclusive are left out. A call without a number means that no potency is given here. Some structures have more than one record in an assay (separate samples or runs), and their calls can disagree. Active and inactive are the calls of the source. Calls follow the shape of the dose curve; as a rule, active = well fitted curve in the direction sought with a large enough effect in the repeat runs; inconclusive = weak or mixed curves; inactive = no such curve, though single readings can be large; an effect the other way counts as inactive or inconclusive.
How the values were obtained:
[1] = Caspase-3/7 induction in HepG2 cells by small molecules, qHTS assay (AID 1346978); also: nearly all actives have a fitted effect of over 15% in size
Outline: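 Wild-type HepG2 cells, 2,000/well, settled 5 hr at 37 C and 5% CO2, then compound-treated for 17 hr; caspase-3/7 activity read by luminescent Caspase-Glo 3/7 after 30 min at room temperature.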

[2] = Caspase-3/7 induction in CHO-K1 cells by small molecules, qHTS cell viability counter screen (AID 1346979); also: nearly all actives have a fitted effect of over 35% in size; also: potency is read from the fitted curve at half-maximal effect
Outline: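 Cytotoxicity counter screen run in parallel with the caspase-3/7 assay: CHO-K1 cells, 16hr compound treatment at 37C, then CellTiter-Fluor for 1hr before fluorescence reading.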

[3] = Caspase-3/7 induction in CHO-K1 cells by small molecules, qHTS assay (AID 1346980); also: nearly all actives have a fitted effect of over 15% in size
Outline: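 Wild-type CHO-K1 cells exposed to compounds for 17hr at 37 C, 5% CO2. Caspase-3/7 activity then measured by Caspase-Glo 3/7 luminescence after 30min at room temperature.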

[4] = Caspase-3/7 induction in HepG2 cells by small molecules, qHTS cell viability counter screen (AID 1346981); also: series mostly up to about 92 µM; nearly all actives have a fitted effect of over 30% in size
Outline: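 Steps: seed 2,000 HepG2 cells per well; incubate 5 hr at 37 C; pin-add compounds in DMSO; incubate 16 hr; add CellTiter-Fluor; after 1 hr at 37 C and 5% CO2, read fluorescence.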

[5] = biological target: Nuclear receptor subfamily 1 group I member 2 (Homo sapiens) (UniProt O75469); assay: Human pregnane X receptor (PXR) small molecule agonists, qHTS assay (AID 1346982); also: nearly all actives have a fitted effect of over 35% in size
Outline: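 Agonist mode qHTS: PXR-Luc HepG2 cells plated 5 hr before DMSO-dissolved compounds were pinned in, cultured 24 hr at 37 C, 5% CO2; ONE-Glo luminescence readout.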

[6] = biological target: Nuclear receptor subfamily 1 group I member 2 (Rattus norvegicus) (UniProt Q9R1A7); assay: Rat pregnane X receptor (rPXR) activation by small molecules, qHTS assay (AID 1346983); details: rPXR luciferase reporter cells, One-Glo luminescence, 24 h; stronger effect = higher value; also: nearly all actives have a fitted effect of over 20% in size
Outline: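 Cell-based rPXR activation assay: rPXR cells, 2,000 per well, rested 5hr at 37 C, then exposed to compounds in DMSO for 24 hr at 37 C. Luciferase activity read by One-Glo luminescence after 30 min at room temperature.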

[7] = biological target: Nuclear receptor subfamily 1 group I member 2 (Homo sapiens) (UniProt O75469); assay: CYP3A4 induction through human pregnane X receptor (PXR) by small molecules, qHTS assay (AID 1346984); also: nearly all actives have a fitted effect of over 40% in size
Outline: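 Steps: seed DPX-2 cells, 5 hr at 37C; pin-transfer compounds; 24 hr at 37C; add Luciferin-IPA (3uM final), 3 hr at 37C; add One-Glo, 30 min RT; read luminescence.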

[8] = biological target: Nuclear receptor subfamily 1 group I member 2 (Homo sapiens) (UniProt O75469); assay: Human pregnane X receptor (PXR) activation by small molecules, qHTS assay (AID 1346985); also: nearly all actives have a fitted effect of over 40% in size
Outline: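 DPX-2 cells (HepG2 co-transfected with a PXR response element and a CYP3A4-promoter luciferase construct) were seeded at 2,000 per well, rested 5 hr at 37C, then exposed to DMSO-dissolved compounds for 24 hr. Activation was read as luciferase luminescence.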

[9] = biological target: Cytochrome P450 2D6 (Homo sapiens) (UniProt P10635); assay: Cytochrome P450 Family 2 Subfamily D Member 6 (CYP2D6) small molecule antagonists: luciferase reporter qHTS assay (AID 1671196); also: nearly all actives have a fitted effect of over 50% in size; also: potency is read from the fitted curve at half-maximal effect; as to activity change, negative = inhibition: series mostly up to about 120 µM
Outline: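 P450-Glo format: CYP2D6 converts a proluciferin substrate to luciferin in an NADPH-driven reaction lasting 1 h at room temperature. Light output, proportional to CYP2D6 activity, reflects interference by test chemicals.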

[10] = biological target: Cytochrome P450 2C19 (Homo sapiens) (UniProt P33261); assay: Cytochrome P450 Family 2 Subfamily C Member 19 (CYP2C19) small molecule antagonists: luciferase reporter qHTS assay (AID 1671197); also: nearly all actives have a fitted effect of over 65% in size; also: potency is read from the fitted curve at half-maximal effect; as to activity change, negative = inhibition: series mostly up to about 120 µM
Outline: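 P450-Glo CYP2C19 system: enzyme-substrate mix with compound 10 min at room temperature, then NADPH regeneration solution, 1 h at 37C. Proluciferin-to-luciferin conversion detected by luminescence after 20 min with detection reagent; ketoconazole as positive control.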

Sequence of Nuclear receptor subfamily 1 group I member 2 (Homo sapiens) (O75469 whole entry, looked up): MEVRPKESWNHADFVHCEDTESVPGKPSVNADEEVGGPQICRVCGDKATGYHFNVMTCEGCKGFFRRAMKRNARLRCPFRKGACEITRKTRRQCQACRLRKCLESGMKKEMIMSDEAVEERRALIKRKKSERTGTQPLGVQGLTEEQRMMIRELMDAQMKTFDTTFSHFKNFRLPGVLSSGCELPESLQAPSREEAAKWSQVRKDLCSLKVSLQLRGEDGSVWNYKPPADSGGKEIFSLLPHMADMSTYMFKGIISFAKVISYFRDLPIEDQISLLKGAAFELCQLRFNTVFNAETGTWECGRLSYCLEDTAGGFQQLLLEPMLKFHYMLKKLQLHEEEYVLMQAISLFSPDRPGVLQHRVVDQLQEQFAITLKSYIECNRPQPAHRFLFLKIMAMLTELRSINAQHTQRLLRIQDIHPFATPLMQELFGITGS
Sequence of Cytochrome P450 2D6 (Homo sapiens) (P10635 whole entry, looked up): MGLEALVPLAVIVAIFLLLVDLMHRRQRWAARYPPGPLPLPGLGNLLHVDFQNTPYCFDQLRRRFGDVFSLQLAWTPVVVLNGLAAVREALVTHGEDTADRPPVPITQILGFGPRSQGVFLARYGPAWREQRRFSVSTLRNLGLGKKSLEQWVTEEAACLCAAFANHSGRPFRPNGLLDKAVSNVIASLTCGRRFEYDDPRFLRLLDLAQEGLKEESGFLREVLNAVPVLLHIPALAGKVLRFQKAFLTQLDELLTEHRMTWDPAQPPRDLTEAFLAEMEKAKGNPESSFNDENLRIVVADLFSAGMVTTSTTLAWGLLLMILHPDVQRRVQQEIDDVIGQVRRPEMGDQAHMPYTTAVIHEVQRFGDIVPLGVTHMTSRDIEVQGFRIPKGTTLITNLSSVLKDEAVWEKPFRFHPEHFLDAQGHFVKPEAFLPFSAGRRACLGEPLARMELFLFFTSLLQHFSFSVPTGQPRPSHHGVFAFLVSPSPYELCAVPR
Sequence of Nuclear receptor subfamily 1 group I member 2 (Rattus norvegicus) (Q9R1A7 whole entry, looked up): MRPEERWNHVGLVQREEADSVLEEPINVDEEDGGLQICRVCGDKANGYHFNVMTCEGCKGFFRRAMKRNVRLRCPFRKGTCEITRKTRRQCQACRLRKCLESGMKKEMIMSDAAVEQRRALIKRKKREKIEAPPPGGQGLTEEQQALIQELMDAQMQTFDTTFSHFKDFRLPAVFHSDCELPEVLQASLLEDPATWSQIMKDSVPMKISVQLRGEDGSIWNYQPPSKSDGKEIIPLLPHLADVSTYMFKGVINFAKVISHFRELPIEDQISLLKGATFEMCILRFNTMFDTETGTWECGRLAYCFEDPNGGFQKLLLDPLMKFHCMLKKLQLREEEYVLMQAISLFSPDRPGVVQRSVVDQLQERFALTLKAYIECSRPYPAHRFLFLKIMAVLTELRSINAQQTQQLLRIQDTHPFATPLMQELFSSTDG
Sequence of Cytochrome P450 2C19 (Homo sapiens) (P33261 whole entry, looked up): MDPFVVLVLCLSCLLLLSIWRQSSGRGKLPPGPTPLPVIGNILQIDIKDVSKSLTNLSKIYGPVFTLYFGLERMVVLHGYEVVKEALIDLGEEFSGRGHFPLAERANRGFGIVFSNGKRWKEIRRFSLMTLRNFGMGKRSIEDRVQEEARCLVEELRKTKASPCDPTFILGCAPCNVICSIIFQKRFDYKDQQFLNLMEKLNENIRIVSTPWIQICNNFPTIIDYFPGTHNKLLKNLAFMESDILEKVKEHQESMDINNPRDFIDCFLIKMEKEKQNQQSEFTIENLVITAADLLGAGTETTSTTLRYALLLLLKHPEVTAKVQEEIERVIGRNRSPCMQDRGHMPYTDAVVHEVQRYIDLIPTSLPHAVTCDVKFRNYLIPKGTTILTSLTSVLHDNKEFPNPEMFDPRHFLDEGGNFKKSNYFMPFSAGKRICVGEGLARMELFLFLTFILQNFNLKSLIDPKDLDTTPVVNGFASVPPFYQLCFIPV

Structure (SMILES): COC(=O)c1cccnc1
- Potency [1]: inactive
- Potency [2]: inactive
- outcome [3]: inactive
- Potency [4]: inactive
- Potency [5]: inactive
- max activation [6]: -1.84% (inactive)
- Potency [7]: inactive
- outcome [8]: inactive
- Potency [9]: inactive
- Potency [10]: inactive

Structure (SMILES): C=C(C)[C@H]1CC=C(C)C(=O)C1
- Potency [1]: inactive
- Potency [2]: inactive
- outcome [3]: inactive
- Potency [4]: inactive
- Potency [5]: inactive
- Potency [9]: 18.2 µM (active) and inactive
- Potency [10]: inactive

Structure (SMILES): C=CCCCCCCCCC(=O)O
- Potency [1]: inactive
- Potency [2]: inactive
- outcome [3]: inactive
- Potency [4]: inactive
- Potency [5]: inactive
- max activation [6]: -1.23% (inactive)
- Potency [7]: inactive
- outcome [8]: inactive
- Potency [9]: inactive
- Potency [10]: inactive

Structure (SMILES): N#Cc1ccccc1
- Potency [1]: inactive
- Potency [2]: inactive
- outcome [3]: inactive
- Potency [4]: inactive
- Potency [5]: inactive
- Potency [9]: inactive
- Potency [10]: inactive

Structure (SMILES): Cc1ccc2ncccc2c1
- Potency [1]: inactive
- Potency [2]: inactive
- outcome [3]: inactive
- Potency [4]: inactive
- Potency [5]: inactive
- Potency [9]: inactive
- Potency [10]: inactive

Structure (SMILES): C=CCc1ccc(OC)c(OC)c1
- Potency [1]: inactive
- Potency [2]: inactive
- outcome [3]: inactive
- Potency [4]: inactive
- Potency [9]: inactive
- Potency [10]: inactive

Structure (SMILES): CCOCC(=O)O
- Potency [1]: inactive
- Potency [2]: inactive
- outcome [3]: inactive
- Potency [4]: inactive
- Potency [5]: inactive
- Potency [9]: 32.4 µM (active) and 31.7 µM (active)
- Potency [10]: inactive

Structure (SMILES): CC(=O)CC(C)(C)O
- Potency [1]: inactive
- Potency [2]: inactive
- outcome [3]: inactive
- Potency [4]: inactive
- Potency [5]: inactive
- Potency [9]: inactive
- Potency [10]: 40.6 µM (active) and inactive

Structure (SMILES): COc1ccccc1OCC(O)CO (stereo not given)
- Potency [1]: inactive
- Potency [2]: inactive
- outcome [3]: inactive
- Potency [4]: inactive

Structure (SMILES): O=C(O)c1ccccc1C(=O)O
- Potency [1]: inactive
- Potency [2]: inactive
- outcome [3]: inactive
- Potency [4]: inactive
- Potency [5]: inactive
- Potency [9]: inactive
- Potency [10]: 41.2 µM (active) and 82.1 µM (active)

Structure (SMILES): CC1(C)OC[C@@H]2O[C@@]3(C(=O)O)OC(C)(C)O[C@H]3[C@@H]2O1
- Potency [1]: inactive
- Potency [2]: inactive
- outcome [3]: inactive
- Potency [4]: inactive
- max activation [6]: -1.74% (inactive)
- Potency [7]: inactive
- outcome [8]: inactive
- Potency [9]: inactive
- Potency [10]: inactive

Structure (SMILES): CC1(C)NC(=O)NC1=O
- Potency [1]: inactive
- Potency [2]: inactive
- outcome [3]: inactive
- Potency [4]: inactive
- Potency [9]: inactive
- Potency [10]: inactive

Structure (SMILES): COC(=O)CCCC(=O)OC
- Potency [1]: inactive
- Potency [2]: 54 µM (active) and inactive
- outcome [3]: inactive
- Potency [4]: inactive
- Potency [5]: inactive
- Potency [9]: inactive
- Potency [10]: inactive

Structure (SMILES): CCc1ccccc1CC
- Potency [1]: inactive
- Potency [2]: inactive
- outcome [3]: inactive
- Potency [4]: inactive
- Potency [5]: inactive
- Potency [9]: inactive
- activity change, negative = inhibition [10]: 2.36% [at 23.6 µM] (inactive)

Structure (SMILES): C[Si]1(C)O[Si](C)(C)O[Si](C)(C)O[Si](C)(C)O1
- Potency [1]: inactive
- Potency [2]: inactive
- outcome [3]: inactive
- Potency [4]: inactive
- Potency [9]: inactive
- Potency [10]: inactive

Structure (SMILES): N[C@H](Cc1c[nH]c2ccccc12)C(=O)O
- Potency [1]: inactive
- Potency [2]: inactive
- outcome [3]: inactive
- Potency [4]: inactive
- Potency [5]: inactive
- max activation [6]: -2.63% (inactive)
- outcome [8]: inactive
- Potency [9]: inactive
- Potency [10]: inactive

Structure (SMILES): CC(C)c1cccc(C(C)C)c1
- Potency [1]: inactive
- Potency [2]: inactive
- outcome [3]: inactive
- Potency [4]: inactive
- Potency [5]: inactive
- Potency [9]: inactive

Structure (SMILES): CCNc1cccc(C)c1
- Potency [1]: inactive
- Potency [2]: inactive
- outcome [3]: inactive
- Potency [4]: inactive
- Potency [5]: inactive
- Potency [9]: inactive
- Potency [10]: 30.5 µM (active) and inactive

Structure (SMILES): C=C(C)CNCC
- Potency [1]: inactive
- Potency [2]: inactive
- outcome [3]: inactive
- Potency [4]: inactive
- Potency [5]: inactive
- Potency [9]: 31.2 µM (active) and inactive
- Potency [10]: inactive

Structure (SMILES): CN/C(=C\[N+](=O)[O-])NCCSCc1csc(CN(C)C)n1
- Potency [1]: inactive
- Potency [2]: inactive
- outcome [3]: inactive
- Potency [4]: inactive
- Potency [5]: inactive
- max activation [6]: -2.39% (inactive)
- Potency [7]: inactive
- outcome [8]: inactive
- Potency [9]: 35.6 µM (active) and inactive

Structure (SMILES): CC(=O)c1ccc(O)cc1
- Potency [1]: inactive
- Potency [2]: inactive
- outcome [3]: inactive
- Potency [4]: inactive
- Potency [9]: inactive
- Potency [10]: inactive

Structure (SMILES): CC(C)=CCl
- Potency [1]: inactive
- Potency [2]: inactive
- outcome [3]: inactive
- Potency [4]: inactive
- Potency [5]: inactive
- Potency [9]: 10.1 µM (active) and inactive
- Potency [10]: inactive

Structure (SMILES): C[C@]12CC[C@@H]3c4ccc(O)cc4CC[C@H]3[C@@H]1C[C@@H](O)[C@@H]2O
- Potency [1]: inactive
- Potency [2]: inactive
- outcome [3]: inactive
- Potency [4]: inactive
- Potency [5]: inactive
- max activation [6]: -0.315% (inactive)
- Potency [7]: inactive
- outcome [8]: inactive
- Potency [9]: inactive
- Potency [10]: inactive

Structure (SMILES): CCO[Si](CCCN)(OCC)OCC
- Potency [1]: inactive
- Potency [2]: inactive
- outcome [3]: inactive
- Potency [4]: inactive
- Potency [5]: inactive
- Potency [9]: inactive
- Potency [10]: inactive

Source: PubChem BioAssay (Tox21)
